The full ranking holds about 33,000 sequences; the median of “E-score (-0.5 to 0.5)” is about -0.053, and the highest 2% start at about 0.37. The list comes from a sample in which the highest values are over-represented; it also holds similar and randomly drawn sequences.
Target: Hap1 (UniProt P0CE41)
Test: PBM E-score (8-mer binding enrichment) (E-score (-0.5 to 0.5)); higher = stronger / more preferred TF binding
Details: protein concentration: 200 nM; construct: GST-DNA-binding domain
Protocol: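 Universal 'all 10-mer' protein binding microarrays (Agilent AMADID 015681) probed with GST-tagged S. cerevisiae TFs (full-length or DBD) made by in vitro transcription/translation (PURExpress), about 100-200 nM. Bound TF was detected with fluorescent anti-GST. Each ungapped 8-mer (which stands for itself and its reverse complement) is scored by the PBM enrichment score (E-score), a modified Wilcoxon-Mann-Whitney statistic from -0.5 to +0.5, computed with the Universal PBM Analysis Suite. Scale: above 0.35 generally sequence-specific binding.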

Sequence of UniProt P0CE41 (P0CE41 whole entry): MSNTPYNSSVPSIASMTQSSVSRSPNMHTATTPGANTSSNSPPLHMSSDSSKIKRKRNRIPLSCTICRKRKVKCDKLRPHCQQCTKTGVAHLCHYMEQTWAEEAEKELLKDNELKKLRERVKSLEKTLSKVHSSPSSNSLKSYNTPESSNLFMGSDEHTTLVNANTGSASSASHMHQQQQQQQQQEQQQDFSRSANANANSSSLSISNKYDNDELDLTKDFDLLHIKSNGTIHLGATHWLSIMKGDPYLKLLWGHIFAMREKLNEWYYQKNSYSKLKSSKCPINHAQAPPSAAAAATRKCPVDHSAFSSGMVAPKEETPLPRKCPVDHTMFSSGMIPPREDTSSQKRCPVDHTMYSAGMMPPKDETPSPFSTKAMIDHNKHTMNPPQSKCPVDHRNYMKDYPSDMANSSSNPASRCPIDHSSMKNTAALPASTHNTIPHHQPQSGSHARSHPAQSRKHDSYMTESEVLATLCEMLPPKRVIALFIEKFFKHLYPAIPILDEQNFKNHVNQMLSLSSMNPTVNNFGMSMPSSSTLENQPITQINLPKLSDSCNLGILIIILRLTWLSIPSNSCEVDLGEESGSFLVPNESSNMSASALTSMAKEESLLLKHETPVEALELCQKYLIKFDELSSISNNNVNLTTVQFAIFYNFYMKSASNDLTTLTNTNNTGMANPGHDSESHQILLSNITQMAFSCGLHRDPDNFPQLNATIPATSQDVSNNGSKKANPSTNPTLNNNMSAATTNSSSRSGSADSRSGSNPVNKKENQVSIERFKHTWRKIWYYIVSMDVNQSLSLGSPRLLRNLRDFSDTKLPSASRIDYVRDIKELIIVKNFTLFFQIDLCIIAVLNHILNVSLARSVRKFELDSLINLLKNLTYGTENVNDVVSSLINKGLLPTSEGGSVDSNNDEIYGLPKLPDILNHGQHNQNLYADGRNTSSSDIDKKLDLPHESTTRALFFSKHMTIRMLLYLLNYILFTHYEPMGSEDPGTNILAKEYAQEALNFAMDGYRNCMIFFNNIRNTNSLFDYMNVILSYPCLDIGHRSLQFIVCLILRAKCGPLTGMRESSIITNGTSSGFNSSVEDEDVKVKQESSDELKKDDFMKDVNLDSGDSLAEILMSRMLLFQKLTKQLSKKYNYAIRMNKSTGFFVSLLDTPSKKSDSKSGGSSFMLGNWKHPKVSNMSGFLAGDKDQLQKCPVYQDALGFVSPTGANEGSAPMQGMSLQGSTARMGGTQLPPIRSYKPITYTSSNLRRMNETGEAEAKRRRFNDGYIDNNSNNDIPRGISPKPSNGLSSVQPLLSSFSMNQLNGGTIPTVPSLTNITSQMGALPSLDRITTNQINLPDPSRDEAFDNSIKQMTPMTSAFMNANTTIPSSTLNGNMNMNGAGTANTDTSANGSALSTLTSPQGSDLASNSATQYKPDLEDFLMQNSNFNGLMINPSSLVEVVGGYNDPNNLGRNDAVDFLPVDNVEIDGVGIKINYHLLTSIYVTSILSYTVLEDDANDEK

Sequence | PBM E-score
CCCGTCTA | -0.0612
AGCCCCGA | 0.333
ACTGGACA | -0.00994
AAAGCCCT | -0.0264
TCGTACCA | -0.114
AGAATTCT | 0.108
AGACCTGA | -0.0959
ACATCCGT | 0.213
GCCGGACC | 0.341
TTCGCGAA | 0.138
CTCAGGAA | -0.108
GAAGTGGC | -0.0295
GTAGGGAC | -0.0187
GTCACCCA | -0.158
TCGGAAAA | 0.402
CCCCGAGA | 0.319
GTCGAATA | -0.0336
GCAGCTTA | -0.171
AGCCGGGG | 0.268
GGCGATAC | 0.265
ACTCCGGC | 0.389
CAAGTGTC | -0.197
AGCCGAAA | 0.329
CCTCGGCA | 0.294
AGTCCATC | -0.027

Sequence | PBM E-score
GGTCCCCA | 0.0281
CGGATATC | 0.39
ACCGATAC | 0.371
CAGCCCTA | -0.0376
GCTTAACC | -0.0526
GGGGGTTA | -0.181
GTGGATCA | -0.21
CGTTTTAG | -0.114
CACCGGTA | 0.376
GGCCCGTA | 0.281
ACCCGGGT | 0.393
AGCGGACA | 0.326
AGGGCTGG | -0.101
GTCGATAA | -0.0382
AAACTCCA | -0.0578
CGTTCCGA | 0.123
CAGCCGAG | 0.238
GCGATAAA | 0.258
TACTCCGA | 0.375
CGGGCAAA | 0.249
ACCGTGAA | 0.126
GGGAGCAA | 0.0117
CAGCAGTA | -0.352
AGTTACTA | -0.128
ACTCCGAA | 0.397

Sequence | PBM E-score
CGCCATCC | -0.00934
GTAGCCAC | -0.194
CGCCGATC | 0.326
AACGATAC | -0.2
AGCCCCTG | -0.269
CTGCAGAC | -0.128
AGACACTC | -0.185
GCAAGGAC | -0.115
ATCAAGCG | 0.0373
ATCGCCCG | 0.372
AGCGGTCG | 0.123
AACTGAAT | -0.215
GCGGAGGA | 0.17
ATCGGACC | 0.4
CGCCCTCA | -0.149
CTTCGAAA | -0.279
ATACCGAT | 0.288
CCGGCCGG | 0.456
CGGAGAAA | 0.413
TCACGCGA | -0.0375
AATGCCGG | 0.384
AGCGGCAA | 0.0491
AACGATAG | 0.118
CAGGTGTA | -0.199
ACTAAACG | -0.112

Sequence | PBM E-score
TACCGGCA | 0.353
CATCGGCG | 0.264
AATCAAAG | -0.129
GTTTTAGA | 0.00012
GGGCGGTA | 0.315
AGACCGAG | 0.373
CTTTCGAC | -0.0279
GATTTTGC | -0.0335
GCCGGATA | 0.426
CTTCCGTA | 0.262
AACCCCGC | 0.371
AGGTCCTG | -0.0186
CCGATAAC | 0.447
CAAGTTCC | 0.124
GGTTCGGA | 0.373
GTCCGGGA | 0.38
AATTTCCA | 0.0738
ATCCGAAG | 0.326
AATTTCCG | 0.437
CCACCTGC | -0.121
AGCGAACT | -0.137
TGGAATAA | -0.128
CGGATAAC | 0.359
GTACGGAC | 0.26
GAACCGTA | 0.0759

Sequence | PBM E-score
CATATCGC | 0.179
CGCAGTCA | -0.0499
GGCCGACA | 0.383
AACCGGCT | 0.252
CACGGAGA | 0.365
CTGGTTAC | -0.205
CGCCCGAC | 0.366
ATCACGGA | 0.352
GACAATGA | -0.102
ATCCGAGC | 0.356
GCTGCTCA | -0.241
ATACTTCC | 0.162
CACCGAAA | 0.261
CCTCCGGA | 0.418
AGCCTCCA | -0.219
CACGGATA | 0.298
CCTGAGTC | -0.0525
AGCGCCAT | -0.113
CGGGCCTC | 0.192
CCCGGCCA | 0.291
ACGGAGAT | 0.445
GCCAGAGA | -0.227
GTACCGCA | 0.236
ATCCGGCA | 0.329
ACTGTACG | -0.167

Sequence | PBM E-score
CGGTGAGC | 0.0638
AACACCAA | -0.314
TCTGCGAA | -0.214
CCTGAGAA | -0.253
CATCCAGG | -0.183
TATCCTGA | -0.0806
GATCCGCA | 0.253
ATTCTCCC | 0.0268
ATTACCGA | 0.348
CGCCCGTA | 0.142
TATCAGCA | 0.0209
GAGGAACC | -0.0105
CCCGGGCC | 0.387
AGCTCGGG | 0.363
GGACCTAA | 0.371
GGGCATTA | 0.0704
AGTCCTAA | -0.207
CTACCATA | -0.191
ACGCTCGC | -0.123
CGCAGGAG | -0.0823
GGGACGAA | 0.0323
CGGAACTC | 0.309
TACCGGGA | 0.387
GTATCCCA | -0.135
CAGGAGAA | -0.147

Sequence | PBM E-score
CTTCCGAA | 0.324
ACTAGACC | 0.0797
CGGCCGGC | 0.422
GAGAGATC | -0.0834
GCGGTGTA | -0.063
CCTCCGTC | 0.113
CCTCAAGG | -0.168
GGTTCGAA | 0.00151
AGAGTTAC | -0.312
AGGTTCGA | -0.0833
AACGAAGG | -0.308
AATCCGAC | 0.363
CTATATCC | 0.202
TACGATAA | 0.0399
ATGCGTAA | -0.0748
GGTAGTTA | 0.0824
GCGCCCGC | 0.0873
AGCTACTG | -0.00261
CGCCATAA | -0.0284
GGTGATAA | 0.378
AACTCCGC | 0.389
ATCCCCGG | 0.426
